Source: PubChem BioAssay (several laboratories)
This is a sample that favours compounds with a hit; in the whole collection about 3.5% have one here.
GDH-TPI counter-1 = GDH-TPI coupled enzyme inhibition counter-screen; inhibition, % at 4.8 µM; 360,000 tested, 1.2% active; GDH-TPI coupled enzyme counterscreen, NADH absorbance; in the data active = inhibition above about 30%;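 also: 0% = DMSO wells and 100% = wells lacking the enzyme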
Mtb bLac sens = beta-lactam sensitization of Mtb H37Rv; inhibition, % at 25 µM; 330,000 tested, 0.27% active; M. tuberculosis H37Rv growth with meropenem, percent inhibition; call rule not given here;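 also: growth measured after seven days incubation then overnight dye step; 0% = bacteria only wells and 100% = bacteria with antibiotic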
FBA Mtb inh = inhibitors of M. tuberculosis fructose-bisphosphate aldolase | P9WQA3 | purified M. tuberculosis FBA, fluorescence read-out | inhibition, % at 1 µM | 360,000 tested, 2.3% active;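 also: 0% = vehicle and 100% = reference inhibitor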
Rv3671c protease = inhibits the M. tuberculosis serine protease Rv3671c; 320,000 tested, 0.048% active; P9WHR9; inhibition, % at 5.96 µM; AID 2606; in the data active = inhibition above about 38%;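 also: extracellular domain of Rv3671c used as enzyme; 0% = enzyme with DMSO and 100% = no enzyme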
UGM FP inh = inhibitors of M. tuberculosis UDP-galactopyranose mutase. P9WIQ1. purified UGM, fluorescence polarization probe displacement. inhibition, % at 10 µM. 320,000 tested, 0.06% active; in the data active = inhibition above about 10%, passing the limit was not always enough
Target sequence (P9WIQ1 whole entry, looked up): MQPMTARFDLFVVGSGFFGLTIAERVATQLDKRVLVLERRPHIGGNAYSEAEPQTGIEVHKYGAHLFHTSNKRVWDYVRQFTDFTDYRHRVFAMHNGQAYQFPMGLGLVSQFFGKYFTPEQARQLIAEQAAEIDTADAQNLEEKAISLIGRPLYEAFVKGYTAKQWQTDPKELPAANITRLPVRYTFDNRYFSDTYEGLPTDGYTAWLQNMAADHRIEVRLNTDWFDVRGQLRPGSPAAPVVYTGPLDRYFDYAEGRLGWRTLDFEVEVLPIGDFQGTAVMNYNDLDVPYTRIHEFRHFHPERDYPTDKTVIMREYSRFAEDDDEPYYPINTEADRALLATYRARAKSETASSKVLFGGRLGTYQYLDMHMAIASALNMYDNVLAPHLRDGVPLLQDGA
Mtb FBA inh conf = confirmation of M. tuberculosis fructose-bisphosphate aldolase inhibitors. 5,600 tested, 78% active. shares compounds with FBA Mtb inh. purified M. tuberculosis FBA, fluorescence read-out. inhibition, % at 1 µM;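 also: 0% = vehicle wells and 100% = reference inhibitor wells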
GDH-TPI counter-2 = GDH-TPI inhibition counter-screen for FBA inhibitors; GDH-TPI coupled enzyme counterscreen, fluorescence; shares compounds with FBA Mtb inh; inhibition, % at 1 µM; 5,600 tested, 81% active; in the data active = inhibition above about 10%
The depositor's hits bear a star; x = no result shown; + = active, no number. Rule as the data show it, unless noted: active = inhibition above about 27%; inactive = the rest.

SMILES	GDH-TPI counter-1	Mtb bLac sens	FBA Mtb inh	Rv3671c protease	UGM FP inh	Mtb FBA inh conf	GDH-TPI counter-2
O=C(NCCCN1CCOCC1)c1ccc2c(c1)N(Cc1cccc(Cl)c1)C(=O)CS2	-2.2	-3.5	1.1	8.8	1.4	x	x
CCOC(=O)c1sc2nc(CC(=O)OC)nc(NCc3ccc(F)cc3)c2c1C	16.9	-0.8	31.6*	0.5	-1.0	+	148.0*
COc1ccc2nc(Nc3nc4cc5c(cc4s3)OCO5)sc2c1	14.2	78.7	57.4*	-6.8	-1.1	+	+
O=C(CSc1ccc(Cl)cc1)Nc1ccc(C2SCCS2)cc1	1.1	-1.2	-1.1	5.1	-3.9	x	x
N=c1c(C(=O)NCCN2CCOCC2)cc2c(=O)n3ccccc3nc2n1CCCN1CCOCC1	10.7	5.9	88.4*	6.5	2.9	155.7*	117.2*
Cc1cc(=O)oc2cc(OCC(=O)N3CC[C@@]4(O)CCCC[C@H]4C3)ccc12	23.5	-0.9	24.5	4.3	0.0	x	x
O=c1c2ccccc2nc2ccccn12	0.6	-5.2	109.3*	7.5	1.6	163.0*	150.5*
Cc1nc2oc3c(NCc4ccccn4)ncnc3c2c2c1COC(C)(C)C2	9.1	0.7	93.6*	-5.2	0.4	86.2*	74.3*
COc1ccc2oc(=O)cc(C)c2c1	8.1	0.4	20.8	7.4	1.9	x	x
Cc1c(NC(=O)C(=O)/C=C(/O)c2ccccc2)c(=O)n(-c2ccccc2)n1C	1.4	1.7	1.5	-1.5	-0.9	x	x
COc1ccc(CN=C2NC(=O)CC(C(=O)Nc3ccc(F)cc3)S2)cc1 (stereo not given)	0.0	-6.4	1.9	-19.4	-1.1	x	x
Cc1cc(=O)oc2cc3c(cc12)OCCO3	8.2	-1.1	61.7*	0.6	0.2	195.5*	161.9*
CCOC(=O)c1cc2c(N)c(C(=O)c3ccc(Br)cc3)sc2[nH]c1=O	6.9	0.7	-1.0	-9.9	1.3	x	x
COc1ccc(CC(=O)N2CCN(c3ccc(C4=NNC(=O)CC4C)cc3)CC2)cc1 (stereo not given)	22.4	-4.2	31.9*	1.6	-2.7	162.0*	131.8*
NC(=O)c1cc2nc(-c3ccco3)cc(C(F)(F)F)n2n1	28.3	1.0	23.8	11.4	-2.7	x	x
CCOC(=O)N/N=C(C)/C=C/c1ccco1	22.6	0.4	3.8	8.5	-1.2	x	x
Cn1ccc2c(-c3ccc(C(F)(F)F)cc3)cc3c(c21)C1CCC3O1 (stereo not given)	x	x	92.9*	x	x	98.3*	69.0*
NS(=O)(=O)c1ccc(CCNC(=O)CN2C(=O)COc3ccc(S(=O)(=O)N4CCCC4)cc32)cc1	3.5	-2.1	2.3	-1.3	-2.9	x	x
COc1ccc2ccc(=O)oc2c1CC(O)C(C)(C)O (stereo not given)	13.7	-6.2	66.2*	3.1	-2.2	3.5	-4.8
CCOc1cccc(C2/C(=C(/O)c3ccc4c(c3)CC(C)O4)C(=O)C(=O)N2Cc2ccncc2)c1 (stereo not given)	14.2	-5.5	1.4	6.2	1.6	x	x
COc1ccc(Cn2c(N)c(C(=O)NCc3ccco3)c3nc4ccccc4nc32)cc1	5.8	99.4	61.4*	-49.9	-2.6	190.1*	158.1*
CCCc1nc2sc(C(=O)OCC)c(N)c2c2c1COC(C)(C)C2	16.6	70.9	7.5	1.2	2.2	x	x
F[B-](F)(F)COCc1ccccc1Br	3.8	x	0.1	x	x	x	x
CCCCCC(=O)Cc1cc(O)cc2c1C(=O)Oc1cc(O)c(C(=O)O)c(CCCCC)c1O2	x	-5.3	x	-44.4	4.5	x	x
CCOC(=O)CNc1c(-c2ccc(O)cc2)nc2ccccn12	13.7	-2.7	40.5*	-6.1	-1.7	2.6	-0.9
SMILES	GDH-TPI counter-1	Mtb bLac sens	FBA Mtb inh	Rv3671c protease	UGM FP inh	Mtb FBA inh conf	GDH-TPI counter-2
O=C(O)c1cccnc1C(=O)c1ccccc1	0.0	1.2	-2.3	-1.2	1.9	x	x
CCOc1ccc(Oc2ccc(C(F)(F)F)cc2NC(=O)C2=COCCO2)cc1	6.9	-0.2	6.9	-3.5	1.3	x	x
C[C@H](NC(=O)C1CCN(S(=O)(=O)c2ccccc2)CC1)C(=O)NCc1ccccn1	11.1	-1.8	3.4	-4.6	2.4	x	x
CCCn1nc(NC(=O)C2CCCO2)c2cc3cccc(C)c3nc21 (stereo not given)	14.8	1.3	37.3*	2.1	-0.3	179.4*	149.1*
CN(C(=O)c1cccc(NC(=O)Cc2cccc([N+](=O)[O-])c2)c1)C1CCCC1	-5.8	8.4	0.1	1.5	1.3	x	x
Nc1c(C(=O)NCc2ccco2)c2nc3ccccc3nc2n1Cc1ccc(F)cc1	23.9	-3.4	58.5*	-62.8	0.1	37.8*	36.9*
COc1ccc(/C=N/Nc2nonc2N)cc1OC	24.1	48.5	2.6	-5.5	-3.0	x	x
CCCCCn1c(N)c(C(=O)NCCN2CCOCC2)c2nc3ccccc3nc21	8.5	77.9	65.0*	4.0	0.3	+	+
CCN(CC)CCNC(=O)c1cc2c(=O)n(C)c3ccccc3c2n1C	-1.0	0.9	27.6*	-3.4	0.6	+	+
CC1=C(Cl)C2=NS(=O)(=O)CCN2C=C1Cl	7.6	2.7	89.3*	-9.6	-3.4	159.4*	116.1*
O=c1cc(-c2ccc(O)cc2)oc2ccccc12	21.5	-8.6	3.2	-6.9	2.6	x	x
CCn1c(C)c(CCC(=O)O)c(=O)n2nc(-c3ccccc3OC)cc12	11.8	-2.8	53.7*	7.3	1.9	39.5*	40.6*
Clc1ccc(N2N=C(c3cccs3)CC2c2ccco2)cc1 (stereo not given)	3.4	2.8	81.0*	2.1	0.5	82.3*	55.1*
Cc1ccc(CNC(=O)COc2cc(O)c3c(c2)OC(C)(C)CC3=O)cc1	2.0	-7.1	1.7	-12.3	0.1	x	x
O=C(NCc1cccnc1)/C(=C/c1ccc(-c2cccc(Cl)c2)o1)S(=O)(=O)c1ccccc1	4.8	70.2	1.1	-22.5	2.7	x	x
O=C1[C@H](Cc2ccccc2)NCC=CC[C@H](c2ccc(Cl)cc2)N1Cc1ccc(Cl)cc1	1.3	x	-2.3	x	x	x	x
Cc1ccc(S(=O)(=O)N(CC(=O)NC2CC3CCC2C3)c2ccccc2)cc1 (stereo not given)	-6.2	x	-2.2	x	x	x	x
O=C1CCCC2=C1C(c1ccc(O)c(O)c1)Nc1ccc3ccccc3c12 (stereo not given)	14.5	8.8	1.9	10.9	-2.9	x	x
Cc1cccn2c(=O)c3cc(C(=O)O)n(C)c3nc12	25.3	-5.7	81.4*	-2.1	3.5	80.1*	57.9*
CN(C)c1cccc(C(=O)OCc2cc(=O)oc3cc(O)ccc23)c1	12.1	-3.0	54.6*	-6.5	3.3	+	+
OCCN(CCO)c1ccc2ccccc2c1	2.2	4.2	109.4*	1.6	0.1	33.2*	27.4*
NC(=O)COC(=O)CNC(=O)c1sc2ccccc2c1Cl	-10.2	-1.8	-0.2	-1.9	-1.6	x	x
